# Compound activity: PubChem BioAssay, SRMLSC
# The list is not random: actives were taken first. Their share in the collection is about 6.5%.
# Fluor 339 460 – intrinsic fluorescence of library compounds, ex339/em460 – biochemical, MLSMR library, data from DPM-DC assay, artefact control, profiling panel; compound autofluorescence, ex339/em460 nm, NADH buffer; stronger effect = higher value; 1 = no-compound wells, NADH background; actives 5.5% (n = 65,000); fluorescence fold increase at 10 µM;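 active = at 10 µM, mean starting fluorescence two-fold or more over control wells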;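 note: signal is the first read of a kinetic run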
# A340 absorber – compound light absorbance at 340 nm, profiling panel, artefact control, biochemical, MLSMR library, data from PS, PMK, MK assays. compound absorbance at 340 nm, fold over control. fold change at 10 µM. 65,000 tested, under 10 active;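 active = at 10 µM dose, initial 340 nm absorbance at least 2 fold that of control wells; inactive = change under 2 fold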;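 note: initial absorbance extrapolated from kinetic A340 decline of NADH oxidation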
# PMK inhibit – S. pneumoniae PMK inhibitors, primary screen, biochemical, mevalonate pathway, pilot trial included; phosphomevalonate kinase (Streptococcus pneumoniae D39); purified PMK, PK/LDH-coupled NADH absorbance 340 nm; inhibition, % at 10 µM; actives 0.49% (n = 65,000);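 active = top-ranked compounds by inhibition in the single 10 µM screen, taking a fixed number of the strongest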;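 note: 0% = full reaction with DMSO carrier and 100% = background rate without enzyme reaction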
# NADH coupling – inhibitors of PK/LDH coupling enzymes, profiling panel, artefact control, biochemical, MLSMR library. actives 0.02% (n = 65,000). IC50, µM (titrated, usually from 10 µM), inactives show at the top dose inhibition. AID 774, 2007. coupled PK/LDH NADH assays, four targets;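 active = single-dose screening hits from any of four coupled enzyme assays that gave an IC50 when retested across doses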;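 note: the DPM-DC format reads NADH fluorescence rather than 340 nm absorbance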
# MK inhibit – S. pneumoniae MK inhibitors, primary screen, biochemical, PK/LDH-coupled NADH absorbance. mevalonate kinase [Streptococcus pneumoniae D39]. purified MK, PK/LDH-coupled NADH absorbance 340 nm. inhibition, % at 10 µM. actives 0.48% (n = 65,000). AID 555, 2006;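 active = ranked among the strongest by inhibition in the single 10 µM screen, a fixed top-ranked set picked for dose follow-up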
# Spn DPM-DC inh – S. pneumoniae DPM-DC inhibitors, primary screen, biochemical, PK/LDH-coupled NADH fluorescence; diphosphomevalonate decarboxylase (Streptococcus pneumoniae D39); calls only at 10 µM; actives 0.49% (n = 65,000); purified DPM-DC;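 active = the 320 compounds with the highest percent inhibition in the single-dose primary screen, excluding strongly autofluorescent ones, cut at about 32% in these data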;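 note: kinetic rate of NADH fluorescence loss reporting ADP formed by the decarboxylase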
# Starred values were filed as active, the others as inactive; i = inactive; . = no result shown; + = active, no number.
SMILES,Fluor 339 460,A340 absorber,PMK inhibit,NADH coupling,MK inhibit,Spn DPM-DC inh
Cc1cc(Oc2ccccc2)nc2ccc(O)cc12,2.11*,1.06,4.0,6.0%,8.0,.
COc1ccc(OC)c(NC(=O)c2nnn(Cc3ccccc3C)c2N)c1,1.08,1.04,2.0,1.0%,0.0,i
Cc1cc(C)n(C(=O)C(C)N2C(=O)c3ccccc3C2=O)n1 (stereo not drawn),1.13,1.03,6.0,4.0%,5.0,i
Cc1cc(O)c(NC(=O)c2ccc(Br)o2)cc1C,1.02,1,5.0,11.0%,8.0,i
N#Cc1nc(-c2cccs2)oc1NCc1ccccc1,2.38*,1.1,4.0,2.0%,0.0,.
CN(c1ccc(Cl)cc1)c1cc(=O)n(C)c2ccccc12,1.34,1.05,5.0,3.0%,2.0,i
O=C(Nc1cccc(-c2nc3cccnc3s2)c1)c1ccco1,1.24,1.04,17.0,6.0%,0.0,i
CNS(=O)(=O)c1cccc(C(=O)OCc2cc(Cl)cc3c2OCOC3)c1,1.09,1,9.0,5.0%,6.0,i
COc1ccc(-n2nc3cc(C)c(NC(=O)CC(C)C)cc3n2)cc1,2.07*,1.08,7.0,6.0%,5.0,.
Cc1cnc(N)c2c(=O)oc3ccccc3c12,2.11*,1.12,6.0,6.0%,5.0,.
CC(=O)Nc1c(O)n(C)c2ccccc12,0.99,0.98,+,8.0%,11.0,i
COc1ccc(-c2nc(C#N)c(N3CCCCCC3)o2)cc1,2.26*,1.1,0.0,1.0%,2.0,.
CS(=O)(=O)N(CC(=O)NCc1ccncc1)Cc1ccc(Cl)cc1,1.02,0.99,1.0,2.0%,0.0,i
Cc1cc(OCC(=O)NCCO)cc(C)c1Cl,1.05,0.99,26.0*,4.0%,6.0,i
CC1(C)Cc2c(C#N)c(SCc3ccccc3)nc(N3CCOCC3)c2CO1,1.14,1.07,2.0,3.0%,5.0,i
CCCCNC(=O)CSc1cc(=O)n(C)c2ccccc12,1.33,1.02,14.0,11.0%,10.0,i
COc1ccc(C)cc1-n1nnnc1SCc1cc(=O)n2cc(C)ccc2n1,2.08*,1.12,12.0,11.0%,0.0,i
Cc1ccc2c(n1)sc1c(N)ncnc12,2.14*,1.03,14.0,15.0%,9.0,i
COc1cccc2cc(C(=O)n3ccc(C)n3)c(=O)oc12,1.02,1.02,9.0,3.0%,7.0,i
CCCn1c(-c2cccs2)nc2ccccc21,3.69*,1.02,0.0,5.0%,10.0,.
CCN=C1Cn2c(nc3scc(-c4ccccc4)c3c2=O)CN1CC,2.37*,1.03,4.0,4.0%,0.0,i
O=C(CSc1nc2ccccc2[nH]1)N1CCN(c2ccc(F)cc2)CC1,1.1,1.03,5.0,5.0%,11.0,i
CCOc1ccc2nc(Nc3nc4c(c(=O)[nH]3)CCC4)nc(C)c2c1,1.07,1,2.0,1.0%,3.0,i
c1ccc(-c2nc3ccccc3o2)nc1,1.07,0.98,12.0,5.0%,4.0,i
Cc1ccc(NC(=O)N2CCCC2C(=O)NCCc2ccccc2)cc1 (stereo not drawn),1.12,1,16.0,11.0%,8.0,i
N=c1oc2ccccc2cc1-c1nc2ccccc2c(=O)[nH]1,1.15,1.07,18.0,8.0%,4.0,i
CCOc1cc(-c2cc(-c3ccc(N)cc3)nc(N)c2C#N)ccc1O,3.56*,1.07,5.0,9.0%,12.0,.
CCCN(CC(=O)c1cc(C)n(C)c1C)S(=O)(=O)c1cccc(C(F)(F)F)c1,2.93*,1.01,8.0,15.0%,6.0,+
O=C(Oc1ccc2c3c(c(=O)oc2c1)CCCC3)c1ccco1,2.21*,1.03,0.0,4.0%,7.0,.
